Consider 13 compounds from PubChem BioAssay (Tox21).

Test [1] is described as follows: qHTS assay to identify small molecule antagonists of the retinoid acid receptor (RAR) signaling pathway - cell viability counter screen (AID 1159551). Note: nearly all actives have a fitted effect of over 35% in size. The procedure, abridged:
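Seed C3RL4 cells; next day add compound, then retinol to 1 uM final; incubate 6 h at 37 C; add CellTiter-Glo; read luminescence after 30 min at RT.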

The nature of test [2]: qHTS assay to identify small molecule antagonists of the retinoic acid receptor (RAR) signaling pathway (AID 1159552; note: nearly all actives have a fitted effect of over 50% in size). The essentials:
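Antagonism of retinol-induced RARE reporter activity was measured in C3RL4 cells. Exposure to compounds and 1 uM final retinol lasted 6 hr at 37 C, with luminescence as endpoint.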

The nature of test [3]: qHTS assay to identify small molecule agonists of the retinoic acid receptor (RAR) signaling pathway (AID 1159553). Note: potency is the fitted concentration of half-maximal effect. The essentials:
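Activation of retinol signaling was monitored via a RARE luciferase reporter in C3RL4 cells. After 6 hr compound treatment at 37 C, detection reagent was added for 30 min at room temperature before luminescence reading.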

Test [4] is described as follows: qHTS assay to identify small molecule antagonists of the estrogen related receptor (ERR) signaling pathway from Tox21 library - cell viability counter screen (AID 1224834). Note: nearly all actives have a fitted effect of over 30% in size. Note: potency is the fitted concentration of half-maximal effect. The procedure, abridged:
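CellTiter-Fluor fluorescence measured; ERR cells; 17.5 h compound incubation at 37 C; 30 min reagent step.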

Test [5] deals with Luciferin 4-monooxygenase (Photinus pyralis) (UniProt P08659). Kind of test: qHTS assay to identify small molecule inhibitors of firefly luciferase (AID 1224835). Note: nearly all actives have a fitted effect of over 25% in size. Note: potency is the fitted concentration of half-maximal effect. The essentials:
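Inhibition of purified Photinus luciferase is measured by luminescence. Substrate levels (D-luciferin, ATP) sit at their KM values. Each compound is tested in a concentration series.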

A short description of test [6]: qHTS assay to identify small molecule agonists of the constitutive androstane receptor (CAR) signaling pathway - cell viability counter screen (AID 1224836). Note: series mostly up to about 92 µM; nearly all actives have a fitted effect of over 45% in size. The procedure, abridged: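 Double-stable HepG2 hepatoma cells (hCAR plus CYP2B6-2.2kb) are treated for 23 h at 37 C with test compounds in 15-point concentration series. PK11195 at 0.75 uM final is co-added. Cell viability is quantified by CellTiter-Fluor.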

Test [7] has as its target Nuclear receptor subfamily 1 group I member 3 (Homo sapiens) (UniProt Q14994). Kind of test: qHTS assay to identify small molecule antagonists of the constitutive androstane receptor (CAR) signaling pathway (AID 1224838).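 Note: HepG2 cells stably expressing hCAR with CYP2B6 luciferase reporter stimulated by CITCO; nearly all actives have a fitted effect of over 40% in size.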 Note: potency is the fitted concentration of half-maximal effect. The procedure, abridged:
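Reporter luminescence was quantified after 24 h exposure of hCAR/CYP2B6-2.2kb double-stable HepG2 cells to compounds at 15 concentrations in the presence of 50 nM CITCO final.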

The target is the same in test [8]. Kind of test: qHTS assay to identify small molecule agonists of the constitutive androstane receptor (CAR) signaling pathway (AID 1224839).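 Note: HepG2 cells stably carrying human CAR and a CYP2B6 luciferase reporter; series mostly up to about 92 µM; nearly all actives have a fitted effect of over 15% in size.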 The procedure, abridged: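 Readout: firefly luciferase luminescence via ONE-Glo. System: HepG2 double-stable for hCAR and CYP2B6-2.2kb. Conditions: 15-point compound titration, PK11195 at 0.75 uM final, 24 h incubation.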
A short description of test [9]: qHTS assay to identify small molecule antagonists of the estrogen related receptor signaling pathway with the pleiotropic PPARgamma coactivator (PGC) from Tox21 10K library - cell viability counter screen (AID 1224840; active = well fitted cell-killing curve with a large enough effect in the repeat runs, not every such curve was filed as active; note: nearly all actives have a fitted effect of over 40% in size; note: potency is the fitted concentration of half-maximal effect). The essentials:
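Here the PGC/ERR cells serve as a cytotoxicity control: they are exposed to compounds for 17.5 hours at 37 C, and live-cell signal is quantified using CellTiter-Fluor fluorescence.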

Test [10] in a line: qHTS assay to identify small molecule antagonists of the estrogen related receptor signaling pathway with the pleiotropic PPARgamma coactivator (PGC) from Tox21 10K library (AID 1224841; call rule not given here; note: actives are mostly falling curves and most rising ones were filed inactive; nearly all actives have a fitted effect of over 50% in size; note: potency is the fitted concentration of half-maximal effect). The essentials: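 Each well held 2,000 PGC/ERR cells, pre-incubated six hours (37 C, 5% CO2). Test substances in DMSO were added by pin tool and left for 18 h at 37 C before luciferase detection by One-Glo.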

The nature of test [11]: qHTS assay to identify small molecule agonists of the estrogen related receptor signaling pathway with the pleiotropic PPARgamma coactivator (PGC) from Tox21 10K library (AID 1224842). Note: nearly all actives have a fitted effect of over 15% in size. The procedure, abridged: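 Luminescence from One-Glo (30 min, room temperature) measured after PGC/ERR cells had 18 h at 37 C with pinned compound (23 nL in DMSO). Cells had been seeded at 2,000 per well and pre-incubated 6 h.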

For test [12], the target named is Thyrotropin receptor (Homo sapiens) (UniProt P16473). As to the kind of experiment: qHTS assay to identify small molecule agonists of the thyroid stimulating hormone receptor (TSHR) signaling pathway (AID 1224843; calls by dose curve; note: nearly all actives have a fitted effect of over 45% in size). The procedure, abridged: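 HEK293 cells stably bearing the thyrotropin receptor were plated at 800 cells/well and challenged with compound (30 min, RT). Accumulated cAMP was quantified via cAMP-d2 competing for cryptate-tagged antibody.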

Test [13] in a line: qHTS assay to identify small molecule agonists of the RXR signaling pathway - cell viability counter screen (AID 1159529). Note: nearly all actives have a fitted effect of over 50% in size. Note: potency is the fitted concentration of half-maximal effect. The essentials:
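Counter screen: CellTiter-Glo luminescence. Cells: RXR-alpha-UAS-bla HEK 293T. Medium: 2% charcoal-stripped FBS. Treatment: 16 h, 37 C. Reagent incubation: 30 min, RT.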

Test [14] can be described thus: qHTS assay to identify small molecule antagonists of the constitutive androstane receptor (CAR) signaling pathway - cell viability counter screen (AID 1224837). Note: nearly all actives have a fitted effect of over 45% in size. Note: potency is the fitted concentration of half-maximal effect. The procedure, abridged:
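Using CellTiter-Fluor, viability is scored in HepG2 cells stably carrying hCAR and a 2.2kb CYP2B6 reporter after 23 hr compound exposure across 15 concentrations, with CITCO present at 50 nM.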

Test [15] in a line: qHTS assay to identify small molecule antagonists of the estrogen related receptor (ERR) signaling pathway - cell viability counter screen (AID 1224818).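 Note: series mostly up to about 46 µM; viability measured after 17.5 h of compound exposure.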 The essentials: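 In the same ERR cell assay, compound-treated wells (17.5 h, 37 C) were multiplexed with a fluorogenic viability reagent, CellTiter-Fluor, read after 30 min to flag cytotoxic substances.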
The nature of test [16]: qHTS assay to identify small molecule antagonists of the estrogen related receptor signaling pathway with the pleiotropic PPARgamma coactivator (PGC) cell viability counter screen (AID 1224822; note: series mostly up to about 46 µM). The essentials: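 Compounds in DMSO, with positive and negative controls, were applied to PGC/ERR cells (2,000/well) and left 17.5 h at 37 C before CellTiter-Fluor detection.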

Each structure is given as a SMILES string. Records with an inconclusive call do not appear. Unmarked numbers belong to inactive results. Calls of active or inactive are those of the source. Unless noted, calls come from the whole dose curve; as a rule, active = well fitted curve in the direction sought with a large enough effect in the repeat runs; inconclusive = weak or mixed curves; inactive = no such curve, though single readings can be large; an effect the other way counts as inactive or inconclusive.

Sequence of Thyrotropin receptor (Homo sapiens) (P16473 whole entry, looked up): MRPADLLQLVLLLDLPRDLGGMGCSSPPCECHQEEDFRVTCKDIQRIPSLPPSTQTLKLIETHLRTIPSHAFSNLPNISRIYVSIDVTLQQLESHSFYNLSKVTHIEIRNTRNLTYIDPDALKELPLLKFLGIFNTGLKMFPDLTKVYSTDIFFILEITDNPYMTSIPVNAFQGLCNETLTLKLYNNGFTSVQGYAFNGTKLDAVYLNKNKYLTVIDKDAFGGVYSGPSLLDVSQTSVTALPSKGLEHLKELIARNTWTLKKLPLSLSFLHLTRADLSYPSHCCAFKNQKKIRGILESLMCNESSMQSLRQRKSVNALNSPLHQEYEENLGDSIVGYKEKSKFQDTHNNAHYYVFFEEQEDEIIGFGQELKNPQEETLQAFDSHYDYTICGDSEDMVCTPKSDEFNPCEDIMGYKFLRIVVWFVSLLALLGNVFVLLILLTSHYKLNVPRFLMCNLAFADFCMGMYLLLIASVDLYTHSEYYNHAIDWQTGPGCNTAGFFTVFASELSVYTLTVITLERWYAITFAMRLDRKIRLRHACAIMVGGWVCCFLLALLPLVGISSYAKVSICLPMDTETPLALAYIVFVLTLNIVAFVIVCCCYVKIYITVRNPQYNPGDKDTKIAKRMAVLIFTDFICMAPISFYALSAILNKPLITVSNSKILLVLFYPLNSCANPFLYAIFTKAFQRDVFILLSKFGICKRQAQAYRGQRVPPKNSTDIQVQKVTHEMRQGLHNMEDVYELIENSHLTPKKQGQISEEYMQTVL
Sequence of Luciferin 4-monooxygenase (Photinus pyralis) (P08659 whole entry, looked up): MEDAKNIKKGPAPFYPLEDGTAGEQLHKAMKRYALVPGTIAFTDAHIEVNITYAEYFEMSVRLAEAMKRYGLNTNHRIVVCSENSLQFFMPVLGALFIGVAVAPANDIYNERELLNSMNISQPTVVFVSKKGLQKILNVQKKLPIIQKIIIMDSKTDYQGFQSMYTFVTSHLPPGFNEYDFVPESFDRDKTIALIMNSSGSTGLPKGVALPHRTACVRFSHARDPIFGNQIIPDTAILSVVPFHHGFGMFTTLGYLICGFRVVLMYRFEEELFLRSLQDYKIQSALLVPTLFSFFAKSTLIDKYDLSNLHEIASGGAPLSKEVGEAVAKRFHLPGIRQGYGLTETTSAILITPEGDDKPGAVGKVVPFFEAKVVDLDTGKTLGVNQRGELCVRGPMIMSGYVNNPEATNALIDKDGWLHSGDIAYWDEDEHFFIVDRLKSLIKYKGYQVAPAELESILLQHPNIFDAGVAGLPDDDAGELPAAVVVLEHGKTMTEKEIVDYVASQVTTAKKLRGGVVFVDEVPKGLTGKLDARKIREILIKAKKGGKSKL
Sequence of Nuclear receptor subfamily 1 group I member 3 (Homo sapiens) (Q14994 whole entry, looked up): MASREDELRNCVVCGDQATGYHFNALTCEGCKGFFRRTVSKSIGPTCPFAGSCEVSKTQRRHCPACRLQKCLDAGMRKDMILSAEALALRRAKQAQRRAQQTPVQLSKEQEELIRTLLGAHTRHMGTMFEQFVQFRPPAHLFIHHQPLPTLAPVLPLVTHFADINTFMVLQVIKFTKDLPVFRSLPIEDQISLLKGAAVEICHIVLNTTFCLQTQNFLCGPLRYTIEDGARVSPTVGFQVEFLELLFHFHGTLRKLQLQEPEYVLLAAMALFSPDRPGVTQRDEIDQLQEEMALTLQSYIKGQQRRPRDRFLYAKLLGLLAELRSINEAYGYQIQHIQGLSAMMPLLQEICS

Take `N=C(N=C(N)N)N1CCOCC1`: the Potency result in test [1], in test [2], in [3], in test [4], in test [5] and in test [6] was “inactive” throughout. The Potency result in test [7], in [8], in [9], in test [10], in test [11] and in test [12] was “inactive” throughout.

In the case of `O=C1CCCCCO1`, the Potency entry in [13], in test [2], in test [3], in [4], in test [5] and in test [6] was “inactive” throughout. Moreover, the Potency entry in test [14], in test [8], in [9] and in [12] was “inactive” each time.

In the case of `N#CCc1cccc(C(F)(F)F)c1`, the Potency entry in test [1], in [2], in test [3], in test [4], in [5] and in test [6] was “inactive” throughout. Also, the Potency entry in test [14], in [9] and in test [12] was “inactive” in each case.

As for `CCCCCCCCC(CO)CCCCCC` (configuration not stated), the Potency entry in [13], in [2], in test [3], in [4], in [5] and in test [6] was “inactive” in each case. The Potency entry in test [14], in test [7], in test [9], in test [10], in test [11] and in [12] was “inactive” throughout.

As to `C#CCOC(=O)[C@@H](C)Oc1ccc(Oc2ncc(Cl)cc2F)cc1`, the Potency result in test [13], in test [2], in test [3], in test [4], in test [5] and in test [6] was “inactive” throughout. Moreover, the Potency entry in test [14], in [7], in test [8], in test [9], in test [10] and in [11] was “inactive” throughout.

With `C[C@@H](C1=C(CCN(C)C)Cc2ccccc21)c1ccccn1`, the Potency result in test [1], in [2], in test [3], in test [4], in test [5] and in [6] was “inactive” in each case. The Potency result in test [14] and in test [9] was “inactive” in each case.

Consider `CN(C)CC[C@@H](c1ccc(Br)cc1)c1ccccn1`, for which the Potency result in test [1], in [2], in [3], in test [4], in test [5] and in test [6] was “inactive” each time. In addition, the Potency entry in test [14], in test [7], in test [8] and in test [9] was “inactive” in each case. The outcome in test [15] and in [16] was inactive.

For `CC1(C)CCC(C)(C)c2cc(NC(=O)c3ccc(C(=O)O)cc3)ccc21`, the Potency entry in test [13], in test [1], in test [4], in [9] and in test [12] was “inactive” in each case.

`Cc1ccc(C(C)c2ccc(C)c(C)c2)cc1C`: the Potency result in [1], in test [2], in test [3], in [4], in [5] and in test [14] was “inactive” in each case. Also, the Potency result in [7], in test [8] and in [9] was “inactive” in each case.

Take `CC(C)(C)c1ccc(OCC2CO2)cc1` (configuration not stated): the Potency result in test [1], in test [2], in [4], in test [6], in test [14] and in test [9] was “inactive” in each case. In addition, the Potency result in test [10] and in test [11] was “inactive” throughout. Moreover, the Potency was 12.4 µM (active) in test [3] and 32.4 µM (active) in test [5].

Take `Cc1cccc(Oc2ccccc2)c1`: the Potency in test [13] is 1.9 µM (active); in test [10], 53.1 µM (active). For the same compound, the Potency entry in [1], in test [6], in test [14], in test [7], in [8] and in [9] was “inactive” each time. Besides, the Potency result in test [11] and in test [12] was “inactive” in each case.

In the case of `COCCCCCCCCOCCC[Si](C)(O[Si](C)(C)C)O[Si](C)(C)C`, the Potency entry in [13], in test [1], in [5] and in test [8] was “inactive” in each case. For the same compound, in test [7], the Potency is 48.6 µM (active).

On to `Cc1cc(C)c(S(=O)(=O)O)cc1N=Nc1cc(S(=O)(=O)O)c2ccccc2c1O`, for which the Potency result in test [13], in test [7], in test [8] and in test [12] was “inactive” throughout. In addition, the Potency was 54.5 µM (active) in test [4], 1.42 µM (active) in test [5], 61.1 µM (active) in test [14] and 34.4 µM (active) in [9].
